Assay outcomes from PubChem.
TGFb SMAD3 inh: inhibitors of TGF-b signaling; AID 588855; 410,000 tested, 1.2% active; HepG2 CAGA-GFP TGF-b/SMAD3 reporter, GFP fluorescence, 18 h; TGF-beta stimulated, 500 pg/mL final; Potency, µM (series often up to 46.1 µM), for the others: top-dose activity, negative = inhibition, usual class: inhibitors; note: % is set by controls: 0 for no effect and ±100 for the full control effect; nearly all actives have a fitted effect of over 65% in size
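Read-out: total well GFP (ex488/em500-530) summed from mean per-cell fluorescence. Cells: HEPG2 CAGA-GFP, 1% FBS DMEM, 18 h at 37 degrees C with 500 pg/mL final TGF-beta. Unstimulated wells served as the full-inhibition control; stimulated DMSO wells = 0%.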
ATXN2 expr inh: inhibitors of ATXN2 expression; HEK-293 ATXN2-luciferase reporter, luminescence, 24 h; Potency, µM (highest dose often 57 µM), for inactives: top-dose activity change, negative = inhibition, actives largely listed as inhibitors; 360,000 tested, 0.72% active; note: % is set by controls: 0 for no effect and ±100 for the full control effect; nearly all actives have a fitted effect of over 55% in size
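ATXN2-luciferase reporter cells (luciferase flanked by upstream and downstream ATXN2 gene portions) were treated 24 h at 37 °C with compounds at up to 57 uM. SteadyGlo luminescence gave expression; GF-AFC fluorescence gave viability.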
S2 tox: viability counter-screen for ATXN expression inhibitors; S2 cells (HEK-293 line with an ATXN2-luciferase reporter) viability, CellTiter-Fluor protease fluorescence, 24 h; Potency, µM (top dose mostly 56.7 µM), usual class: cytotoxic; 400,000 tested, 0.49% active; AID 651635; note: nearly all actives have a fitted effect of over 40% in size
HepG2 tox: HepG2 cytotoxicity, counter-screen for TGF-b inhibitors; 410,000 tested, 0.76% active; AID 588856; Potency, µM (series often up to 46.1 µM), for the others: at the highest dose activity change, negative = cytotoxicity, most hits filed as cytotoxic; HepG2 CAGA-GFP viability, ATP luminescence, 18 h
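HepG2 CAGA-GFP cells (1000/well, DMEM with 1% FBS) received compound, then TGF-beta at 500 pg/mL final, and were incubated 18 hours at 37 degrees C. Viability was read by CellTiter-Glo luminescence. Media-only wells were set as complete cell-killing and DMSO as no toxicity.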
* hit, by the source's call; i = inactive; ? = inconclusive; / = not tested or not shown. Sampled rows, rich in hits. Any-hit rate of the full collection: about 2.3%. Calls come from the whole dose curve; as a rule, active = well fitted curve in the direction sought with a large enough effect; inconclusive = small, poorly fitted or top-dose-only effect, or another doubt; inactive = no such curve, though single readings can be large; an effect the other way counts as inactive or inconclusive. Potency is the fitted concentration of half-maximal effect.

SMILES	TGFb SMAD3 inh	ATXN2 expr inh	S2 tox	HepG2 tox
CCn1cc(C(=O)NCc2cccc(F)c2)c(=O)c2cc(F)c(N3CCN(C(=O)c4ccco4)CC3)cc21	1%	35µM*	?	1%
COc1cc(OC)c(/C=C/c2ccncn2)c(OC)c1	?	/	/	-1%
CC(C)C[C@@H]1NC(=O)[C@H](C(C)C)NC(=O)c2cc([N+](=O)[O-])cc(I)c2NCC[C@@H](C(N)=O)NC1=O	?	6%	i	-2%
Cc1nc2ccc([N+](=O)[O-])cc2nc1C	2%	-3%	i	2%
CC1=CC(C)(C)N2C(=O)C(=Nc3ccc(O)cc3)c3cccc1c32	13µM*	?	/	-97%
CC(CNC(=O)c1cnn(-c2ccc(F)cc2)c1-n1cccc1)c1ccccc1 (centres undefined)	10µM*	-27%	i	-9%
COc1ccc(N=N/C(=C\O)C(=O)c2cccs2)cc1	?	?	?	-20%
COc1cc(/C=C2/CC/C(=C/c3ccc(O)c(OC)c3)C2=O)ccc1O	-7%	-3%	i	-33%
CCCCS(=O)CC(O)COCC (centres undefined)	-3%	-5%	i	13%
CC(NCC(O)COc1ccc2ccccc2c1)c1ccccc1 (centres undefined)	?	18µM*	?	11µM*
O=C(Nc1nc2ccc(F)cc2s1)c1nc(S(=O)(=O)Cc2ccccc2)ncc1Cl	?	?	14µM*	-116%
CNC[C@H](CC1CCCCC1)NC[C@H](CO)NCCc1cccc(C(F)(F)F)c1	?	28µM*	22µM*	-103%
Cc1ccc(-c2nc3ccccc3o2)cc1NC(=O)C(C)Oc1ccccc1 (centres undefined)	-2%	/	/	-11%
COc1cc(OC)c2c(c1C(CCN1CCCC(C)C1)c1ccc(N(C)C)cc1)OC(=O)CC2c1ccc(N(C)C)cc1 (centres undefined)	-9%	/	/	-20%
CC(C)CC(N)c1csc(NC(=O)Nc2ccccc2Cc2ccccc2)n1 (centres undefined)	?	?	/	-92%
CCOC(=O)CC(NC(=O)CCc1c(C)nc2cc(-c3ccccc3)nn2c1C)c1ccc(C)cc1 (centres undefined)	?	?	?	-32%
CCN(CC)CCOC(=O)c1ccc(NC(=O)CCCN2C(=O)S/C(=C/c3ccc(OC)cc3)C2=S)cc1	-7%	7.1µM*	?	-28%
C=CC(=O)Nc1cccc(Nc2nc(N[C@H]3CC[C@H](N(C)C)CC3)nc3c2ncn3C(C)C)c1	0.71µM*	1µM*	2µM*	-4%
COc1ccc(C2c3c(-c4c(C)cc(C)cc4O)n[nH]c3C(=O)N2Cc2ccco2)cc1 (centres undefined)	?	?	18µM*	-105%
COc1cc2c(NC3CCN(C)CC3)nc(N3CCCN(C)CC3)nc2cc1OCCCN1CCCCC1	?	/	/	8%
CCc1ccc(CN(Cc2ccco2)c2cnc(S(C)(=O)=O)nc2C(=O)Nc2c(C)cccc2C)cc1	?	3%	i	-29%
Cc1cc(C)cc(NC(=O)CCCn2c(=O)c3cccn3c3ccccc32)c1	11µM*	/	/	-52%
CCOC(=O)N1CCN(S(=O)(=O)/C=C/c2ccccc2)CC1	-17%	/	/	-14%
O=C(Nc1nc(-c2ccccc2)cs1)c1ccc2c(=O)n3c(nc2c1)CCCCC3	?	14µM*	?	-23%
COc1ccc2cc(C(=O)/C=C/c3cc(OC)c(O)c(OC)c3)ccc2c1	?	-14%	?	18µM*
SMILES	TGFb SMAD3 inh	ATXN2 expr inh	S2 tox	HepG2 tox
Cc1cccc(OCCn2c(CCNC(=O)C3CCCCC3)nc3ccccc32)c1	-3%	/	/	-11%
CC1CCC(NC(=O)c2ccc(CSc3nc4ccncc4n3Cc3ccc(F)cc3)cc2)CC1 (centres undefined)	3.5µM*	?	?	-30%
Cc1ncc2c(c1CNS(=O)(=O)N(C)C)CCN(C(=O)c1[nH]c3ccc(Cl)cc3c1C)C2	/	/	i	/
C=CCC(Nc1ccccc1)C12C=CC(O1)C(C(=O)OC)=C2C(=O)OC (centres undefined)	?	?	/	14µM*
COc1ccc(/C=N/NC(=O)c2ccccc2[N+](=O)[O-])cc1CN1CCc2cc(OC)c(OC)cc2C1C (centres undefined)	11%	-12%	i	-1%
CCc1c(C)c2ccccc2[nH]c1=O	11%	/	/	-4%
Cn1cnc([N+](=O)[O-])c1S(=O)(=O)c1cccc(Cl)c1	?	?	/	-107%
Oc1ccc(CN2CCN(c3ccccc3)CC2)c2cccnc12	?	?	i	-35%
O=C1NC(O)CCN1[C@@H]1O[C@H](CO)[C@H](O)[C@H]1O (some centres undefined)	/	0%	/	/
CN(C)CCNC(=O)c1coc(=O)c(Br)c1	0%	-5%	i	3%
Cc1cc(SCC(=O)c2ccc(O)c(O)c2)n2nc(C)c(-c3ccccc3)c2n1	18µM*	?	?	-28%
CCS(=O)(=O)c1nnnn1-c1ccccc1S(C)(=O)=O	11µM*	-26%	?	-2%
O=C(NCC1CCC2(CCN(Cc3cc4ccccc4o3)CC2)O1)c1ccccc1 (centres undefined)	/	/	i	/
O=S1(=O)C=C(Sc2nc3ccccc3s2)c2ccccc21	2.8µM*	?	7.1µM*	11µM*
CN(c1ccc(F)cc1)S(=O)(=O)N1CCCC(C(=O)NCc2ccccc2Cl)C1 (centres undefined)	11µM*	/	/	-25%
Cc1occc1C(=O)Nc1cccc(-c2nc(CNC(=O)c3cc(-c4ccccc4)n[nH]3)c(C)o2)c1	/	/	i	/
COc1cccc(C(=O)Nc2c3c(nn2-c2ccc(C)cc2C)CS(=O)(=O)C3)c1OC	26%	-13%	i	3.2µM*
NC(Cc1ccc(Cl)cc1)c1csc(Nc2ccc(C(=O)c3ccccc3)cc2)n1 (centres undefined)	11µM*	?	/	10µM*
COc1ccc2[nH]c3c(c2c1)CCN1C(=O)C(CC(=O)NC/C=C(\C)CCC=C(C)C)C[C@H](C(=O)N(C(C)C)C(C)C)[C@@]31C (some centres undefined)	16µM*	2%	i	-103%
CC1(C(=O)N/N=C/c2ccc([N+](=O)[O-])o2)CC1(Br)Br (centres undefined)	11µM*	?	?	11µM*
CCN(C(=O)COC(=O)c1cccc2ccccc12)c1c(N)n(Cc2ccccc2)c(=O)[nH]c1=O	-17%	-10%	i	-9%
COc1ccc2cccc(CCNC(C)=O)c2c1	/	7%	i	/
COC(=O)C(CC(=O)c1ccc(Br)cc1)n1nc(C)cc1C (centres undefined)	?	0%	i	-59%
